Screens deposited in PubChem by National Center for Advancing Translational Sciences (NCATS).
Only some compounds are listed: those with a hit (about 1.9% of all), similar ones and a draw of the others.
Abeta yeast res: qHTS for compounds that reverse cellular toxicity of Amyloid beta (A-beta) peptide in yeast: Primary Screen; yeast expressing A-beta42, growth rescue, OD600, 48 h; response scale: 0% DMSO, 100% iron-clioquinol control; Potency, µM (doses to about 46.1 µM), usual class: activators; hit rate 0.063% among 410,000; AID 1347071, 2019; further: potency means the concentration at half of the fitted maximal effect; nearly all actives have a fitted effect of over 55% in size
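Yeast growth medium received pinned compounds, then yeast cells expressing toxic A-beta were added; plates incubated at 30 C for 48 hr. Growth read as absorbance at 600 nm, normalized to DMSO and equimolar FeCl3 plus clioquinol controls.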
PTHR1 ag: qHTS for PTHR1 Agonists: Primary Screen; Potency, µM (doses to about 115 µM), for the others: at the highest dose activation, hits mostly activators; hit rate 0.075% among 410,000; HEK293 GP2 PTHR1 cells, GloSensor cAMP luminescence, 1 h; AID 743266, 2014; Parathyroid hormone/parathyroid hormone-related peptide receptor (Homo sapiens), Q03431; further: potency means the concentration at half of the fitted maximal effect; nearly all actives have a fitted effect of over 55% in size
Target sequence (Q03431 whole entry, looked up): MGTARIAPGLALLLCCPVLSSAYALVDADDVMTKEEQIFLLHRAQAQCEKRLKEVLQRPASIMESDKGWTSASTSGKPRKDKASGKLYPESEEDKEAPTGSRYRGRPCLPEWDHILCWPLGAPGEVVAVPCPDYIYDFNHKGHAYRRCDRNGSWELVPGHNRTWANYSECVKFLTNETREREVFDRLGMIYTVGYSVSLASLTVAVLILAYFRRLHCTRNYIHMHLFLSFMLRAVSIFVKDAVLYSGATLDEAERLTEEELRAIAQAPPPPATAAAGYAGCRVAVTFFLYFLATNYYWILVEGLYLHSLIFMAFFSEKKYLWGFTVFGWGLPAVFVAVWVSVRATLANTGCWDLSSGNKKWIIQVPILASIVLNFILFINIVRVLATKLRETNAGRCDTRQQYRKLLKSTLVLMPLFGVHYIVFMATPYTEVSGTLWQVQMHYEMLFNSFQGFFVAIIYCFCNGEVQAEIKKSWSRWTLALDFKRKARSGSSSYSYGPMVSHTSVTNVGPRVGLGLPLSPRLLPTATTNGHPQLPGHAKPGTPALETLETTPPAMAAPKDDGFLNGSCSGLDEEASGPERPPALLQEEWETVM
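HEK-293-derived GP2 cells expressing PTHR1 and a GloSensor cAMP reporter, 3,000/well, plated overnight, given luciferin plus IBMX (each 0.5 mM as added) for 1 h at 37 °C, then compound for 1 h at 37 °C. Luminescence was read after 15 min at room temperature.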
FUS yeast rescue: qHTS for Suppressors of FUS Proteinopathy: Primary screen using FUS-linked yeast assay. S. cerevisiae FUS-expressing, growth rescue, OD600, 24 h. AID 1347120, 2019. hit rate 0.24% among 390,000. Potency, µM (doses to about 76.6 µM), usual class: activators;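 further: potency means the concentration at half of the fitted maximal effect; plate controls were DMSO vehicle for no effect and reference control for full effect; nearly all actives have a fitted effect of over 55% in size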
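Galactose (2%) drives FUS expression in yeast precultured in raffinose; seeding density OD 0.005. Test compounds incubated 24hr at 30C and 99% humidity before absorbance at 600 nm was measured.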
LDHA inh: qHTS assay for inhibitors of human lactate dehydrogenase. AID 1347041, 2019. purified LDHA, NADH/diaphorase-resazurin fluorescence; stronger effect = lower value. activity change, % (values are at about 110 or 230 µM). hit rate 0.15% among 480,000. L-lactate dehydrogenase A chain (Homo sapiens), P00338; in the data active means activity change below about -30%; inconclusive means mostly about -25% to -30%;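 further: plate controls were DMSO wells for no effect and wells without enzyme for full effect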
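Remaining NADH was detected by diaphorase (0.133 mg/mL) converting 37 µM resazurin to fluorescent resorufin, read at 0 and 20 minutes. The preceding 5-minute room-temperature reaction used 2 nM LDHA, 0.2 mM sodium pyruvate and 0.06 mM NADH at pH 7.4.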
aSyn yeast inh: qHTS of alpha-syn Inhibitors | Yeast expressing alpha-synuclein, growth rescue, BacTiter-Glo, 24 h | hit rate 0.14% among 370,000 | Potency, µM (series often up to 46.1 µM), for inactives: at the highest dose growth rescue (activation), actives largely listed as activators; further: potency means the concentration at half of the fitted maximal effect; % of control where 0% means no effect; nearly all actives have a fitted effect of over 65% in size
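Screening used galactose-induced yeast with toxic alpha-synuclein levels, exposed to compound for 24 hr at 30 deg C. Cell growth, read with BacTiter-Glo luminescence, gave the measured signal.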
TDP-43 yeast inh: qHTS of TDP-43 Inhibitors. TDP-43 expressing yeast growth rescue, BacTiter-Glo, 24 h. Potency, µM (top dose mostly 46.1 µM), for inactives: at the top dose growth rescue (activation), most hits filed as activators. hit rate 1.8% among 410,000. AID 652104, 2013; further: potency means the concentration at half of the fitted maximal effect; % of control where 0% means no effect; nearly all actives have a fitted effect of over 50% in size
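Yeast cells expressing TDP-43 under galactose induction are exposed to compounds for 24 hr at 30 deg C. BacTiter-Glo luminescence measures growth, so protective compounds score as activators.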
An asterisk follows results filed as active; i = inactive; ? = inconclusive; . = not tested or not shown; [ ] = another dose, or the depositor's remark. Unless noted, the call rests on the fitted dose curve; in most records, active means well fitted curve in the direction sought with a large enough effect; inconclusive means small, poorly fitted or top-dose-only effect, or another doubt; inactive means no such curve, though single readings can be large; an effect the other way counts as inactive or inconclusive.

SMILES	Abeta yeast res	PTHR1 ag	FUS yeast rescue	LDHA inh	aSyn yeast inh	TDP-43 yeast inh
Cc1cccc(N2CC(C(=O)Nc3nnc(SCC(=O)N4CCOCC4)s3)CC2=O)c1 (stereo not given)	i	-20%	18µM*	2	-10%	-11%
CC1(C)CC(=O)C2=C(C1)NC(Nc1nc3ccccc3o1)=NC2c1cccc(Cl)c1 (stereo not given)	.	.	.	-30*	.	.
CCOc1ccc(NC(=O)C2=C(C)C(=O)OC23CCC(C)CC3)cc1 (stereo not given)	?	-10%	i	0	6%	20µM*
CCCCCC(=O)Nc1nc(C)c(-c2csc(Nc3cc(OC)ccc3OC)n2)s1	i	45µM*	?	6	-1%	2%
COc1ccc(NC(=O)c2cc(-c3cc(F)ccc3OC)n[nH]2)cn1	i	-1%	i	-4	-23%	20µM*
CC1=C(C(=O)N(C)C)CC(CC(=O)NCc2cccc3ccccc23)C(=O)N1Cc1ccc(C(C)(C)C)cc1 (stereo not given)	i	-37%	?	-1	6%	0%
O=C(/C=C/Nc1ccc(Br)cc1F)c1ccc(OC(F)F)cc1	.	.	.	9	.	.
COc1cccc(-c2cc3nc(Nc4ccc(OC)c(OC)c4)n(C)c(=O)c3s2)c1	i	-38%	i	5	-1%	0%
CCC(C)NC(=O)Cc1c(C)nc2ccccc2c1C (stereo not given)	.	.	.	1	.	.
C#CCOCCOCCOCCNc1nc(N2CCN(C(=O)CCCCCCCCCCNC(=O)[C@H](CCCCN)n3cc(C)nn3)CC2)nc(N2CCN(C(=O)CCCCCCCCCCNC(=O)[C@@H]([C@H](C)O)n3cc(C)nn3)CC2)n1	i	27%	11µM*	-2	0%	5%
CC1=CCC2C(C)(C)CCCC2(C)C1CC/C(C)=C\CC/C(C)=N/NC(N)=O (stereo not given)	.	.	.	11	.	.
O=C(COCc1nc2ccccc2c(=O)[nH]1)Nc1nc(-c2ccc3c(c2)CCC3)cs1	.	.	.	-31*	.	.
COCCn1cnc2c1c(=O)n(CC(=O)Nc1cc(F)ccc1F)c(=O)n2Cc1ccccc1	.	.	.	-16	.	.
COc1cccc(C(O)c2nc(-c3cccc(C(F)(F)F)c3)cs2)c1 (stereo not given)	i	i	i	-1	3%	22µM*
COc1ccc2c(C)c(CCC(=O)NCCCO)c(=O)oc2c1	.	.	.	-4	.	.
Cc1cc(=O)oc2cc(O)cc(O)c12	i	-4%	i	9	-1%	4%
N#Cc1cccc(CN2CCCc3ccccc32)c1	.	.	.	1	.	.
CC(C)(C)C(=O)NC(=S)Nc1ccc(Cl)c(C(=O)O)c1	i	-14%	i	-4	13%	-12%[1.82 µM]
CN1CCN(CC(=O)Nc2ccccc2Oc2ccccc2)CC1	i	i	i	-2	-1%	-11%
OCc1cccc(-c2cnc3c(Nc4cccc(OC(F)(F)C(F)F)c4)nccn23)c1	i	-49%	?	-10	-7%	20µM*
Cc1ccc(-c2c(C(=O)NCCc3ccc(Cl)cc3)oc(=O)c3ccccc23)cc1	i	17%	16µM*	-1	.	-9%
S=C(NCc1ccccn1)Nc1ccc(Br)cc1Cl	?	-19%	i	-7	3%	13µM*
CCc1cc(C(c2ccccc2OC)N2CCN(C)CC2)c(NC(=O)c2ccco2)s1 (stereo not given)	.	.	.	-14	.	.
CN(C)c1ccc(C(O)c2cc3ccccc3s2)cc1 (stereo not given)	?	-2%	i	-3	14µM*	16%
CCOCCCn1c(SCC(=O)Nc2ccccc2OC)nc2c(oc3ccccc32)c1=O	i	-3%	?	-4	.	22µM*
SMILES	Abeta yeast res	PTHR1 ag	FUS yeast rescue	LDHA inh	aSyn yeast inh	TDP-43 yeast inh
COCCCNC(=O)c1cc(-c2ccc(OC)cc2)nc2ccccc12	.	.	.	5	.	.
Cc1ccc(SCC(=O)NC(=O)c2ccccc2Br)c(C)c1	i	i	.	-2	15%	13µM*
O=[N+]([O-])c1cc(Br)c(O)c(/C=N/Nc2nnnn2-c2cccc3ccccc23)c1	i	-28%[57.5 µM]	i	-37*	-9%	?
CCOc1cc(C(=O)Nc2ccc(S(=O)(=O)Nc3cc(OC)nc(OC)n3)cc2)cc(OCC)c1OCC	i	-16%	i	-5	.	11%
COc1ccc(-c2cc(C(=O)N(Cc3ccc(Cl)cc3)Cc3ccco3)no2)cc1	.	.	.	-3	.	.
CCCc1nnc(NC(=O)c2cc(=O)c3cc(C)cc(C)c3o2)s1	.	.	.	5	.	.
Nc1cc2c(cc1[N+](=O)[O-])-c1ccccc1C2=NO	i	i	.	-7	9%	3.5µM*
COC(=O)N1CCN(c2ccc(OC)cc2)CC1	i	i	i	4	-11%	-22%
CCNC(=O)n1nccc1C(C)Oc1ccccc1 (stereo not given)	i	-7%[57.5 µM]	i	-5	1%	11µM*
CC(=O)c1ccc(NC(=O)c2sc3nc(N4CCOCC4)c4c(c3c2N)CC(C)(C)OC4)cc1	.	.	.	-1	.	.
COc1ccc([N+](=O)[O-])cc1NC(=O)CSCc1ccc(Br)cc1	i	-25%	i	-5	2%	13µM*
COc1ccccc1N1CCN(C(=O)COc2cc(C)cc3oc(=O)cc(C)c23)CC1	i	-66%	i	-1	-5%	18%
CCc1cccc(C)c1NC(=O)c1cc(=O)c2ccccc2o1	.	.	.	-5	.	.
CC1=C(C(=O)N(C(C)C)C(C)C)CC(CC(=O)NCc2cccc3ccccc23)C(=O)N1Cc1ccc(C(C)(C)C)cc1 (stereo not given)	i	-22%	6.3µM*	2	?	5%
C#CCOc1c(Br)cc(/C=C2/C(=O)ON=C2C)cc1OCC	?	-16%	i	-4	3%	16µM*
COc1ccccc1C(=O)COC(=O)c1cccc(-n2cnnn2)c1	i	-20%	i	1	1%	15%
CS(=O)(=O)c1cccc(C(=O)N2CCCCCC2)c1	.	.	.	-3	.	.
Oc1cccc(/C=C/c2nc3cc(Cl)ccc3o2)c1	.	.	.	1	.	.
COc1ccccc1N1CCN(C(=O)c2ccc(-c3nc4ccccc4s3)o2)CC1	i	-37%	?	3	1%[1.84 µM]	22µM*
COc1ccc(C)cc1CC(=O)OCc1ccc(C#N)cc1	.	.	.	1	.	.
Cc1nc(C)c(-c2ccc(SCc3cccc(F)c3)nn2)s1	i	-18%	i	-7	-8%	20µM*
